Results published in PubChem BioAssay (NCI).
This is part of a sample that, as a whole, favours compounds with a hit. Of some 83,000 tested, about 20% had one in any assay.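 Cell lines were cultured in 96-well plates, exposed to a single compound concentration, and assessed for percent growth 48 hours later.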 Unmarked numbers belong to inactive results. The source made the active and inactive calls. The calls were made as follows: active = growth percent below 10; inactive = the rest.

Test system: UACC-257 melanoma
Assay: NCI-60 one-dose screen, 48 h (100 = growth as untreated, 0 = no growth, -100 = all killed)
Conditions: 10 µM unless noted

Structure (SMILES)	growth
CCC(CC)N1C(=O)/C(=c2\sc3n(c2=O)NC2C(N=3)N(CC)C(=O)N2CC)c2ccccc21 (stereo not drawn)	86.1%
CN1CCN(c2ccc(/C=N/Nc3nc4ccccc4c(=O)n3-c3ccccc3)cc2)CC1	114%
CC1=NC2=NC(=O)/C(=C3/N=C(C)C=C(c4ccccc4)N3N)NN2C(c2ccccc2)=C1	109%
Nc1ncc(-c2ccc3ncnc(N4CCc5cc(F)c(F)cc54)c3c2)cn1	45%
COc1ccc(Oc2ccc(/C=N/NC(=O)CSc3nc4ccccc4c(=O)n3-c3ccc(Cl)cc3)cc2)cc1	94.7%
COc1ccc2c(c1)Oc1nc(N)c(C#N)c(N)c1C2Sc1ccc(C)cc1 (stereo not drawn)	9.55% (active)
CC(=O)C1=C(C)NC(NN)=NC1c1cccc(Cl)c1 (stereo not drawn)	113%
O=C(NNc1nc2cc(F)ccc2n2c(CO)ccc12)c1cnccn1	-1.53% (active)
NC(N)=Nc1ccc(Oc2cccc(NC(N)=Nc3ccc(Br)cc3)c2)cn1	77.9%
CCOC(=O)C1=NNC(c2ccc(Cl)cc2)C1C(=O)N1C(=S)NC(=O)C1CC(C)C (stereo not drawn)	116%
CC/C(=C/c1c(O)cccc1OC)c1ccc2c(OC)cccc2[o+]1	101%
Cn1ccnc1C(=O)/C=C/c1ccc(CNC(=O)c2ccc(Cl)cc2)cc1	67.9%
COc1c(N2CC3CCCNC3C2)c(F)cc2c(=O)c(C(=O)N/N=C/c3ccc(F)cc3)cn(C3CC3)c12 (stereo not drawn)	79.5%
CN(C)CCNC(=O)c1ccc(-c2nc3ccc4[nH]ncc4c3c3c2CCC3)cc1	47.7%
C=C(C=O)[C@@H]1CC[C@]2(COC(C)=O)CC[C@]3(C)C(CC[C@@H]4[C@@]5(C)CC[C@H](OC(C)=O)C(C)(C)[C@@H]5CC[C@]43C)[C@@H]12 (stereo partly drawn)	-17.2% (active)
COc1c(N2CC3CCCNC3C2)c(F)cc2c(=O)c(C(=O)N/N=C/c3c[nH]c4ccccc34)cn(C3CC3)c12 (stereo not drawn)	121%
COc1cc(C2N=C(NNc3ccccc3)NC(C)=C2C(C)=O)ccc1O (stereo not drawn)	110%
CCCCCc1ccc(S(=O)(=O)Nc2cccc(-c3csc(NC(=O)CNCCN(C)C)n3)c2)cc1	96.1%
CCCCCc1ccc(S(=O)(=O)Nc2cccc(-c3csc(NC(=O)CCCCCN4CCN(CCO)CC4)n3)c2)cc1	86.7%

Structure (SMILES)	growth
CS(=O)(=O)Nc1cc(-c2ccc3ncc(C#N)c(NCc4ccccc4O)c3c2)cnc1Cl	6.3% (active)
CC(=O)N1C(=S)NC(=O)C1CC(C)C (stereo not drawn)	104%
COc1cc(/C=C2\C(=O)Nc3ccccc32)ccc1OCc1ccc(Cl)cc1	125%
COc1cc2oc(-c3cccc(NC(=O)c4cc(N)ccc4Cl)c3)cc(=O)c2c(OC)c1OC	127%
COc1ccc(Cn2cc3c(c2-c2cc(OC)c(OC)c(OC)c2)CCc2c(CN4CCCC4)noc2-3)cc1	77%
CCCCCc1ccc(S(=O)(=O)Nc2cccc(-c3csc(NCCN4CCN(C)CC4)n3)c2)cc1	38.1%
CCC1=Cc2cc(OC)ccc2OC12C=Cc1cc(OC)ccc1O2 (stereo not drawn)	79.6%
CCCCCc1ccc(S(=O)(=O)Nc2cccc(-c3csc(NC(=O)CCCCCN4CCN(C)CC4)n3)c2)cc1	0.162% (active)
N#Cc1cnc2ccc(-c3cnc4[nH]ncc4c3)cc2c1N1CCc2cc(F)c(Cl)cc21	36%
CC(C)C[C@@H]1N[C@@]2(C(=O)Nc3ccccc32)[C@@H](c2ccc(F)cc2)[C@@H]1C(=O)c1ccc(O)cc1	112%
O=C(NNc1nc2cc(F)cc(F)c2n2cccc12)c1cnccn1	3.96% (active)
O=C(NNc1nc2cc(F)c(F)cc2n2cccc12)c1cnccn1	17.5%
O=C(CNc1nc(-c2cccc([N+](=O)[O-])c2)cs1)Nc1cccc([N+](=O)[O-])c1	-13% (active)
CC(Nc1c(C#N)cnc2ccc(-c3cnc(N)nc3)cc12)c1ccccc1 (stereo not drawn)	34.1%
C=CCn1c(SCC(=O)Nc2ccc(C(=O)/C=C/c3ccc(Cl)cc3)cc2)nnc1-c1c[nH]c2ccccc12	99.6%
CCCCCc1ccc(S(=O)(=O)Nc2cccc(-c3csc(NC(=O)CN4CCN(C)CC4)n3)c2)cc1	93%
O=C(NCc1ncc[nH]1)c1ccc(-c2nc3ccc4[nH]ncc4c3c3c2CCCC3)cc1	27%
Cc1c(Cl)cccc1S(=O)(=O)Nc1ccc2c(c1)C(=O)N(C1CCC(=O)NC1=O)C2=O (stereo not drawn)	113%
COC(=O)C1(C)CCC[C@]2(C)[C@H]3C[C@H]4C(C(C)C)=C[C@]3(CC[C@@H]12)[C@H]1[C@@H]4[C@@H](OC(=O)c2ccco2)CC[C@@H]1OC(=O)c1ccco1 (stereo partly drawn)	110%
